Bioassay records (PubChem BioAssay)
Most compounds without a hit are left out; they make up all but 11% or so of the library.
Luciferase inh: blocks purified firefly luciferase enzyme activity | purified P. pyralis luciferase, luminescence, biochemical | actives 2.5% (n = 76,000) | Potency, µM (doses to about 115 µM), hits mostly inhibitors | P08659; also: nearly all actives have a fitted effect of over 65% in size
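FLuc 10nM, D-luciferin 10uM, ATP 10uM, Mg acetate 10mM, Tris acetate pH 7.5, Tween/BSA; cpd qHTS; enzyme added last; CCD luminescence.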
HEK cytotox: HEK 293 cell cytotoxicity; HEK 293 viability, ATP luminescence (CellTiter-Glo), 48-72 h; Potency, µM (series often up to 115 µM), most hits filed as inhibitors; actives 6.6% (n = 94,000); AID 1345083; also: nearly all actives have a fitted effect of over 60% in size
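Luminescence from cellular ATP, measured with CellTiter-Glo, indicates HEK 293 viability. Cells plated at 250 cells/well are treated with compound for 48 or 72 hr at 37 degree Celsius before reagent addition.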
3T3 cytotox: cytotoxic compounds in NIH 3T3 cells; NIH 3T3 viability, CellTiter-Glo ATP luminescence, 48-72 h; Potency, µM (titrated, usually from 96.7 µM), hits mostly inhibitors; actives 4.3% (n = 94,000); AID 1345082; also: nearly all actives have a fitted effect of over 55% in size
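Viability of NIH 3T3 cells after 48 or 72 hr compound treatment at 37 °C was assessed by CellTiter-Glo, with luminescence imaged following a 10 min room-temperature step.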
NPR1 antag: blocks ANP-stimulated signaling of human Npr1 receptor | P16066 | HEK293 hNpr1 GloSensor cGMP, ANP-stimulated luminescence | Potency, µM (series often up to 46.3 µM), usual class: inhibitors | actives 1.6% (n = 76,000) | AID 1347048; calls by dose curve; also: nearly all actives have a fitted effect of over 60% in size
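HEK293 cells stably expressing human Npr1 and cGMP GloSensor pGS-40F, loaded 2 h with 2% GloSensor reagent, given compound 30 min at room temperature. Luminescence read before and 20 min after 0.1 nM hNppA.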
Npr1 antag conf: confirmation of human Npr1 natriuretic peptide receptor antagonists; Potency, µM (highest dose often 57.6 µM), usual class: inhibitors; actives 76% (n = 1,400); shares compounds with NPR1 antag; HEK293 hNpr1 cGMP GloSensor luminescence, ANP-stimulated; calls by dose curve; also: nearly all actives have a fitted effect of over 70% in size
NPR2 antag: hNpr2 antagonism, selectivity versus Npr1; shares compounds with NPR1 antag; HEK293 hNpr2 GloSensor cGMP luminescence, CNP-stimulated; Potency, µM (doses to about 57.6 µM), most hits filed as inhibitors; actives 67% (n = 1,400); calls by dose curve; also: nearly all actives have a fitted effect of over 70% in size
FLuc counter: FLuc enzyme inhibition, Npr1 counter-screen; shares compounds with NPR1 antag; purified FLuc enzyme, luminescence, Km substrate; Potency, µM (doses to about 57.6 µM), actives largely listed as inhibitors; actives 0.7% (n = 1,400)
GloSensor cGMP: reduces cGMP signal in GloSensor control cells | shares compounds with NPR1 antag | HEK293 GloSensor cGMP, SNP-stimulated, luminescence | Potency, µM (highest dose often 57.6 µM), actives largely listed as inhibitors | actives 69% (n = 1,400) | AID 1347051; calls by dose curve; also: nearly all actives have a fitted effect of over 70% in size
A number is an active result; . = inactive; ? = inconclusive; / = not tested or not shown. Unless noted, calls follow the shape of the dose curve; as a rule, active = well fitted curve in the direction sought with a large enough effect; inconclusive = small, poorly fitted or top-dose-only effect, or another doubt; inactive = no such curve, though single readings can be large; an effect the other way counts as inactive or inconclusive.

SMILES	Luciferase inh	HEK cytotox	3T3 cytotox	NPR1 antag	Npr1 antag conf	NPR2 antag	FLuc counter	GloSensor cGMP
COc1ccc(OCC2(C)COc3ccc(C(=O)N(C)Cc4ccccc4)cc3N2)cc1 (centres undefined)	.	?	?	.	/	/	/	/
CC(C)NC(=O)N1CCC2(CC1)CC(N(C)Cc1ccccc1)CCO2 (centres undefined)	.	.	.	.	/	/	/	/
Cc1ccc(S(=O)(=O)NC[C@H]2OC[C@@H](NCC(C)(C)C)[C@@H]2O)cc1	.	.	.	.	/	/	/	/
COc1ccccc1C(=O)N1CCC(C(=O)N2CCC(N3CCOCC3=O)CC2)CC1	/	.	.	/	/	/	/	/
C=CCOCC(O)CN1CCC(=O)N(Cc2ccccc2)Cc2cc(OC)ccc21 (centres undefined)	/	?	.	/	/	/	/	/
c1ccc2ncc(CNC[C@H]3COCc4nc5ccccc5n43)cc2c1	.	?	?	20µM	31µM	31µM	.	28µM
CCC(C)NC(=O)C1COC2(CCN(C(=O)c3ccc(F)cc3F)CC2)N1C(=O)c1ccccc1 (centres undefined)	.	.	.	.	/	/	/	/
CCOc1ccccc1C(=O)N1CCc2[nH]nc(C(=O)NCCCc3ccccc3)c2C1	.	22µM	?	?	24µM	?	.	19µM
COc1cc(CNC(=O)c2ccc3c(c2)N(C(=O)c2ccc(F)cc2)CC3)cc(OC)c1	.	?	?	?	22µM	24µM	.	22µM
CC1(COc2cccnc2)COc2ccc(C(=O)NCc3ccc4c(c3)OCO4)cc2N1 (centres undefined)	.	?	?	25.1µM	31.4µM	31.4µM	.	22.2µM
CN1C(=O)C2(CCN(Cc3ccc(C#N)cc3)C2)c2ccccc21 (centres undefined)	.	?	?	.	/	/	/	/
Clc1ccc(-c2nnc3n2CCN(Cc2ccccc2)C3)cc1	/	?	.	/	/	/	/	/
COCCNC(=O)C[C@@H]1C[C@H]2O[C@H](CNC3Cc4ccccc4C3)[C@@H](O)[C@H]2O1	.	.	.	.	/	/	/	/
CCOc1ccc(CC(=O)N2CCC3(CC2)N=C(c2ccc(Cl)cc2)NO3)cc1	.	?	?	?	/	/	/	/
CCCN(CCC)C(=O)c1ccc(CN2C(=O)NC3(CCS(=O)(=O)CC3)C2=O)cc1	.	.	.	?	/	/	/	/
Cc1nc2cccnc2n1CC1CCCN(S(=O)(=O)c2ccc3c(c2)CCCC3)C1 (centres undefined)	.	?	?	?	/	/	/	/
O=C(c1ccccc1)N1CCNc2cnc(Nc3cccc(F)c3)nc2C1	.	?	?	12.6µM	12.5µM	17.7µM	.	15.7µM
O=C1N(Cc2cccnc2)C[C@H]2CN(Cc3ccc(C(F)(F)F)cc3)CCN12	.	?	?	10µM	13µM	18µM	.	13µM
COc1ccc(-c2cc(N3CCCN(C(=O)Cc4ccc(C)cc4)CC3)n[nH]2)cc1	.	?	?	?	/	/	/	/
O=C(c1ccccc1)N1CCc2nc(C3CC3)nc(-c3ccc(Cl)cc3)c2C1	/	?	.	/	/	/	/	/
Cc1nnc2n1CCC(N(C)S(=O)(=O)c1cccnc1)CC2 (centres undefined)	.	.	.	.	/	/	/	/
CN1CC(C(=O)NCc2cccc(F)c2)NC1=O (centres undefined)	/	.	.	/	/	/	/	/
O=C(NC1CCN(Cc2ccccc2)CC1)c1cc2n(n1)CC(c1ccc3c(c1)OCO3)OC2 (centres undefined)	.	?	?	13µM	22µM	22µM	.	17µM
COC(=O)c1cccc(NC(=S)N[C@@H]2C=C[C@@H](c3c(C)nn(-c4ccccc4[N+](=O)[O-])c3C)C2)c1	.	40µM	40µM	13µM	19µM	?	.	24µM
O=C(Nc1cccc(Cl)c1)C1=NO[C@@H]2CN(CCc3ccccc3)C[C@H]12	.	?	?	.	/	/	/	/
SMILES	Luciferase inh	HEK cytotox	3T3 cytotox	NPR1 antag	Npr1 antag conf	NPR2 antag	FLuc counter	GloSensor cGMP
CCn1nccc1C(=O)N1CCC2(CC1)CC(N1CCN(c3ccccn3)CC1)CCO2 (centres undefined)	.	?	.	.	/	/	/	/
Cc1ncc2n1C(=O)N(C1CCN(Cc3ccc(F)cc3)CC1)C2	.	?	.	.	/	/	/	/
CCc1nnc([C@@H]2CC(F)(F)CN2C(=O)COc2ccccc2)o1	.	.	.	.	/	/	/	/
COc1ccc(C(=O)N2CCC3(CC2)N=C(c2ccc(Cl)cc2)NO3)cc1OC	.	?	.	11µM	11µM	12µM	.	9.7µM
O=C(C1CCCCC1)N1CC(N(Cc2ccccn2)C(=O)Nc2ccccc2)C1	/	.	.	/	/	/	/	/
O=C(NC1CCN(c2cc(-c3ccc(F)cc3)[nH]n2)CC1)c1cccc2[nH]ccc12	.	39.8µM	39.8µM	?	?	?	.	.
O=C(Cc1cccc(Cl)c1)NCCNC(=O)c1cccc(-c2ccc(C(F)(F)F)cc2)c1	/	?	.	/	/	/	/	/
CN1C(=O)CO[C@@H](C(=O)N2CCN(c3ccccc3)CC2)[C@@H]1c1ccccc1	/	.	.	/	/	/	/	/
O=C(c1ccc(OC(F)(F)F)cc1)N1CCN(c2cc(-c3ccc(Cl)cc3)[nH]n2)CC1	.	31.6µM	17.8µM	11.2µM	19.3µM	21.7µM	.	19.3µM
COc1cc(-c2onc(C)c2C(=O)NCC2CCCO2)cc(OC)c1OC (centres undefined)	.	?	.	.	/	/	/	/
Cc1cc(NC(=O)c2ccc3c(c2)N(C)C2CCCN2C3=O)ccc1Br (centres undefined)	?	.	.	.	/	/	/	/
COCCCn1c(C)cnc1C1CCN(Cc2ccc(F)cc2F)C1 (centres undefined)	.	.	.	.	/	/	/	/
COCCN1CCOC[C@H]2CCN(C(=O)c3ccco3)C[C@H]21	.	.	.	.	/	/	/	/
COCc1ccc2c(c1)c(OC(C)(C)C(=O)NCCc1cccnc1)nn2CCC(C)C	.	?	?	.	/	/	/	/
FC(F)(F)c1ccc(N2C3CCC2CN(Cc2cccc(-c4cccnc4)c2)C3)cc1	/	?	.	/	7.7µM	9.7µM	.	6.1µM
Cc1ccc(C2Cn3nnc(-c4noc(CCc5ccccc5)n4)c3CO2)cc1 (centres undefined)	.	.	.	.	/	/	/	/
NC(=O)[C@@H](Cc1ccccc1)NC(=O)[C@@]1(O)C[C@@H](O)[C@H](O)[C@@H](NC(=O)c2cccnc2)C1	.	.	.	.	/	/	/	/
COc1ccc(-c2cc(C[C@@H]3CC[C@H](O)[C@@H](CNCc4ccccc4OC)O3)no2)cc1	?	32µM	56µM	28µM	31µM	35µM	?	?
O=C(NCCc1cccnc1)c1cc2n(n1)CC(c1ccc(Br)cc1)OC2 (centres undefined)	.	40µM	?	11µM	19µM	19µM	.	12µM
